The record followed here is PubChem BioAssay (NCI).

Some test systems named below: SR leukemia; RPMI-8226 leukemia; OVCAR-8 ovarian; OVCAR-5 ovarian; OVCAR-4 ovarian; SK-OV-3 ovarian; IGROV1 ovarian; OVCAR-3 ovarian; HS 578T breast; NCI/ADR-RES ovarian; T-47D breast; BT-549 breast; MDA-MB-435 melanoma; SW-620 colon; MCF7 breast; HCT-116 colon; HCC-2998 colon; KM12 colon.
Common to all, as to test: NCI-60 one-dose screen, 48 h (100 = growth as untreated, 0 = no growth, -100 = all killed)
Holding throughout (settings): 10 µM unless noted

Values joined by “and” are separate entries in the source; they are usually repeats but may differ in a detail not shown here. Equal entries are not always repeated. Compounds without any hit were thinned out: in the full panel of roughly 83,000, 20% have a hit.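 Note: values are percent growth. 100 is the growth of untreated cells, values between 100 and 0 indicate rising inhibition; between -100 and 0 indicates cell death.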 Active and inactive are the calls of the source. The calls were made as follows: active = growth percent below 10; inactive = the rest.

With `COc1ccc(CCO)cc1`, the growth was 75.6% (inactive) in the test on SR leukemia; 110% (inactive) with RPMI-8226 leukemia; 101% (inactive) in the test on OVCAR-8 ovarian; 103% (inactive) with OVCAR-5 ovarian; 111% (inactive) with OVCAR-4 ovarian; 109% (inactive) with SK-OV-3 ovarian. For the same molecule, the growth with IGROV1 ovarian is 99.6% (inactive); with OVCAR-3 ovarian, 111% (inactive); in the test on HS 578T breast, 98.2% (inactive); in the test on NCI/ADR-RES ovarian it was 108% (inactive); in the test with T-47D breast, 101% (inactive); in the test with BT-549 breast, 105% (inactive). In addition, the growth in the test with MDA-MB-435 melanoma was 109% (inactive); in the test with SW-620 colon, 104% (inactive); in the test on MCF7 breast it was 102% (inactive); in the test with HCT-116 colon, 94.6% (inactive); with HCC-2998 colon it was 107% (inactive); in the test on KM12 colon, 102% (inactive).
As to `O=C1C=CC(n2cc(F)c(=O)[nH]c2=O)O1` (stereo not drawn), the growth in the test with SR leukemia was 13.1% (inactive); in the test with RPMI-8226 leukemia, 62% (inactive); in the test with OVCAR-8 ovarian it was 62.3% (inactive); with OVCAR-5 ovarian it was 128% (inactive); with OVCAR-4 ovarian, 74.9% (inactive); with SK-OV-3 ovarian, 68.2% (inactive). Further, the growth is 103% (inactive) in the test on IGROV1 ovarian; 57.5% (inactive) in the test with OVCAR-3 ovarian; 90.9% (inactive) in the test on HS 578T breast; 85.1% (inactive) in the test on NCI/ADR-RES ovarian; 65.5% (inactive) in the test with T-47D breast; 43% (inactive) with BT-549 breast. Moreover, the growth was 46.4% (inactive) in the test with MDA-MB-435 melanoma; 79.7% (inactive) in the test with SW-620 colon; 30.1% (inactive) with MCF7 breast; 40% (inactive) in the test with HCT-116 colon; 22.3% (inactive) in the test on HCC-2998 colon; 51.6% (inactive) in the test on KM12 colon.
For `Clc1ccc(/C=C/c2ccc3ccccc3n2)cc1`, the growth in the test with SR leukemia was 29% (inactive) and 59.4% (inactive); in the test on RPMI-8226 leukemia, 5.44% (active) and 63% (inactive) and 86.9% (inactive); in the test with OVCAR-8 ovarian, 28.9% (inactive) and 86.1% (inactive) and 109% (inactive); in the test with OVCAR-5 ovarian, 35.6% (inactive) and 92.6% (inactive) and 74.5% (inactive); with OVCAR-4 ovarian, 79% (inactive) and 88.3% (inactive) and 86.5% (inactive); in the test on SK-OV-3 ovarian it was 20.4% (inactive) and 83% (inactive) and 84.6% (inactive). The growth was 52.6% (inactive) and 27.6% (inactive) and 75.1% (inactive) in the test on IGROV1 ovarian; -20.4% (active) and 106% (inactive) and 92.8% (inactive) in the test with OVCAR-3 ovarian; -20% (active) and 168% (inactive) and 96.4% (inactive) with HS 578T breast; 83.6% (inactive) and 92% (inactive) and 79.4% (inactive) with NCI/ADR-RES ovarian; 18.6% (inactive) and 65.6% (inactive) and 52.5% (inactive) in the test on T-47D breast; 58.7% (inactive) and 107% (inactive) and 94.8% (inactive) in the test on BT-549 breast. For the same molecule, the growth in the test on MDA-MB-435 melanoma is -38.5% (active) and 85.2% (inactive) and 92.6% (inactive); in the test on SW-620 colon, 22.8% (inactive) and 108% (inactive) and 97.1% (inactive); in the test with MCF7 breast, 15.1% (inactive) and 65.5% (inactive) and 67.1% (inactive); in the test on HCT-116 colon it was 18.5% (inactive) and 77% (inactive) and 63.4% (inactive); in the test with HCC-2998 colon, 7.83% (active) and 104% (inactive) and 91.5% (inactive); in the test with KM12 colon, 16.3% (inactive) and 97% (inactive) and 94.7% (inactive).
On to `CN(C)c1ccc(C(=N)c2ccc(N(C)C)cc2)cc1`, for which the growth in the test on SR leukemia is 19.9% (inactive) and 10.4% (inactive); in the test on RPMI-8226 leukemia it was 30.6% (inactive) and 25.1% (inactive); in the test with OVCAR-8 ovarian, 31.5% (inactive) and 31.2% (inactive); in the test on OVCAR-5 ovarian, 68.1% (inactive) and 65.4% (inactive); with OVCAR-4 ovarian it was 57.8% (inactive) and 34.9% (inactive); in the test on SK-OV-3 ovarian, 31.1% (inactive) and 31.6% (inactive). The growth was 35.2% (inactive) and 46% (inactive) with IGROV1 ovarian; -9.34% (active) and 2.49% (active) in the test with OVCAR-3 ovarian; 16% (inactive) and 40.5% (inactive) in the test on HS 578T breast; 0.0366% (active) and 2.94% (active) in the test on NCI/ADR-RES ovarian; 16.9% (inactive) and 33.1% (inactive) in the test with T-47D breast; 70.1% (inactive) and 40.6% (inactive) with BT-549 breast. The growth in the test on MDA-MB-435 melanoma was -7.96% (active) and -36.7% (active); with SW-620 colon, 9.98% (active) and 17.7% (inactive); with MCF7 breast it was 10.1% (inactive) and 2.28% (active); in the test on HCT-116 colon, 18.5% (inactive) and 11.9% (inactive); with HCC-2998 colon it was 52.4% (inactive) and 48% (inactive); in the test with KM12 colon, 14.4% (inactive) and 18.7% (inactive).
Take `Oc1cccnc1CN1CCOCC1`: the growth is 103% (inactive) in the test with SR leukemia; 104% (inactive) and 96.7% (inactive) with RPMI-8226 leukemia; 93.5% (inactive) and 95.3% (inactive) in the test on OVCAR-8 ovarian; 112% (inactive) and 92.8% (inactive) with OVCAR-5 ovarian; 94.9% (inactive) in the test with OVCAR-4 ovarian; 101% (inactive) and 105% (inactive) with SK-OV-3 ovarian. Also, the growth is 106% (inactive) and 109% (inactive) in the test with IGROV1 ovarian; 118% (inactive) and 110% (inactive) in the test with OVCAR-3 ovarian; 115% (inactive) and 105% (inactive) in the test with HS 578T breast; 106% (inactive) and 94.6% (inactive) in the test with NCI/ADR-RES ovarian; 93.1% (inactive) in the test with T-47D breast; 118% (inactive) and 115% (inactive) in the test on BT-549 breast. For the same molecule, the growth with MDA-MB-435 melanoma is 109% (inactive) and 99.3% (inactive); with SW-620 colon it was 109% (inactive) and 101% (inactive); with MCF7 breast it was 95.2% (inactive) and 90.7% (inactive); with HCT-116 colon, 104% (inactive) and 103% (inactive); in the test with HCC-2998 colon, 102% (inactive) and 99.6% (inactive); with KM12 colon, 112% (inactive) and 108% (inactive).
With `CC(C)(C(=O)c1cccnc1)c1cccnc1`, the growth with SR leukemia was 84.7% (inactive); in the test on RPMI-8226 leukemia it was 97% (inactive) and 92.1% (inactive); in the test on OVCAR-8 ovarian it was 106% (inactive) and 104% (inactive); with OVCAR-5 ovarian it was 93.5% (inactive) and 94.5% (inactive); with OVCAR-4 ovarian, 110% (inactive) and 118% (inactive); in the test on SK-OV-3 ovarian, 109% (inactive) and 115% (inactive). The growth in the test on IGROV1 ovarian was 107% (inactive) and 103% (inactive); with OVCAR-3 ovarian, 112% (inactive) and 118% (inactive); in the test with HS 578T breast it was 94.8% (inactive) and 110% (inactive); with NCI/ADR-RES ovarian, 106% (inactive) and 67.8% (inactive); in the test on T-47D breast, 96.2% (inactive) and 111% (inactive); in the test with BT-549 breast it was 103% (inactive) and 136% (inactive). Further, the growth in the test with MDA-MB-435 melanoma was 98.6% (inactive) and 122% (inactive); with SW-620 colon, 105% (inactive) and 106% (inactive); with MCF7 breast, 102% (inactive) and 93.8% (inactive); with HCT-116 colon, 108% (inactive) and 111% (inactive); with HCC-2998 colon, 102% (inactive); in the test with KM12 colon, 101% (inactive) and 113% (inactive).
